A selection: hits, their analogues and other compounds. The true share with any hit is near 2.4%.
Pol kappa inh-1 = blocks human DNA polymerase kappa activity; Q9UBT6; purified Pol kappa, fluorescent DNA synthesis assay, 10 min; Potency, µM (highest dose often 107 µM), actives largely listed as inhibitors; actives 0.53% (n = 400,000)
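Here, compound and 10 nM enzyme are combined for 15 min at room temperature; adding 50 nM substrate (final) starts DNA synthesis, tracked by fluorescence at 0 and 10 min against buffer-only wells.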
FEN1 inh-1 = inhibitors of human flap endonuclease 1; P39748; Potency, µM (highest dose often 114 µM), usual class: inhibitors; AID 588795; Recombinant FEN1 flap cleavage, fluorescence, 15 min; actives 0.35% (n = 390,000); further: nearly all actives have a fitted effect of over 65% in size
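Recombinant FEN1 (10 nM) was preincubated with pin-transferred compounds for 15 min at room temperature, then flap DNA substrate (50 nM final) was added. Plates were read at 0 and 15 min, and normalized concentration–response data were fitted to a four-parameter Hill equation.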
POLB inh = DNA polymerase beta (human) inhibition | Pol beta primer extension/strand displacement, fluorescence kinetic | Potency, µM (highest dose often 114 µM), hits mostly inhibitors | actives 1.3% (n = 340,000) | AID 485314
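Homogeneous kinetic assay of primer extension and strand displacement by 10 nM Pol beta, preincubated 15 min at room temperature with compound before 50 nM substrate (final) was added. Read at 0 and 10 min; four-parameter Hill fit.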
WRN helicase inh-1 = blocks human WRN helicase | Q14191 | WRN helicase unwinding, fluorescent forked duplex, kinetic | Potency, µM (series often up to 114 µM), hits mostly inhibitors | actives 0.46% (n = 360,000) | AID 651768; further: nearly all actives have a fitted effect of over 55% in size
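Kinetic fluorescence helicase assay: unwinding of a quenched forked DNA duplex (100 nM final) with 2 mM ATP final raises red fluorescence (525/598 nm). Compounds sat 15 min at room temperature with 20 nM WRN beforehand.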
Pol iota inh = DNA polymerase iota (human) inhibition. Q9UNA4. Pol iota fluorescent replication assay, 10 min. Potency, µM (titrated, usually from 115 µM), actives largely listed as inhibitors. actives 1% (n = 390,000). AID 588590
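Fluorescent replication assay read twice, at 0 min and 10 min after adding 50 nM (final) substrate. Enzyme (10 nM) and compounds were first incubated 15 min at room temperature; enzyme-free buffer wells were negative controls.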
Pol eta inh-1 = inhibitors of human DNA polymerase eta. Q9Y253. recombinant Pol eta, fluorescent DNA replication assay. Potency, µM (top dose mostly 114 µM), hits mostly inhibitors. actives 1.2% (n = 390,000)
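Pol eta (10 nM) was preincubated with compounds for 15 min at room temperature, after which fluorescent replication substrate (50 nM final) was added to start the reaction. Fluorescence was read kinetically at 0 and 10 min.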
PGK validate = blocks T. brucei phosphoglycerate kinase; shares compounds with Pol kappa inh-1; TbPGK coupled GAPDH assay, Kinase-Glo luminescence; Potency, µM (highest dose often 57.5 µM), hits mostly inhibitors; actives 79% (n = 500); AID 686980; further: nearly all actives have a fitted effect of over 65% in size
Target sequence (P07378 whole entry, looked up): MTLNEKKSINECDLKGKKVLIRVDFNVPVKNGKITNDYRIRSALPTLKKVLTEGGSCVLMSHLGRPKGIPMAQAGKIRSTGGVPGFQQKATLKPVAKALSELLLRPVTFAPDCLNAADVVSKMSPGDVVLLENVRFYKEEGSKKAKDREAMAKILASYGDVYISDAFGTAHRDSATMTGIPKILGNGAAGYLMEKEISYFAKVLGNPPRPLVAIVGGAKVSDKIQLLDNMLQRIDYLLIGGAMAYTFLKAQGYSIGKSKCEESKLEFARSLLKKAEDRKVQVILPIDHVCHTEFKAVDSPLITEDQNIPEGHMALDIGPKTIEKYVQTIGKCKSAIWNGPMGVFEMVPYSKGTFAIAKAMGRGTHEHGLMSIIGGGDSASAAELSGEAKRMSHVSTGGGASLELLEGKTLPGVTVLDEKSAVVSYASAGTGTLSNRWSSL
POLI cherry-pick = Inhibitors of human DNA polymerase iota, confirmation. shares compounds with Pol kappa inh-1. Pol iota primer extension, TAMRA/BHQ fluorescence. Potency, µM, usual class: inhibitors. actives 77% (n = 1,500). AID 720496
Pol kappa inh-2 = Pol kappa (human) inhibition, cherry-pick confirmation. shares compounds with Pol eta inh-1. purified Pol-kappa, fluorescent strand-displacement substrate. Potency, µM, usual class: inhibitors. actives 76% (n = 920). AID 720501
Pol eta inh-2 = Pol eta (human) inhibition, cherry-pick confirmation | actives 64% (n = 2,600) | shares compounds with Pol eta inh-1 | Potency, µM, usual class: inhibitors | Pol eta primer extension, TAMRA/BHQ fluorescence, 10 min
FEN1 inh-2 = FEN1 inhibition, cherry-pick retest | shares compounds with FEN1 inh-1 | FEN1 flap cleavage, TAMRA/BHQ2 fluorogenic DNA substrate | Potency, µM, hits mostly inhibitors | actives 79% (n = 880) | AID 720498; further: nearly all actives have a fitted effect of over 60% in size
WRN helicase inh-2 = WRN helicase inhibition, cherry-pick retest; AID 720497; Potency, µM (titrated, usually from 57.1 µM), hits mostly inhibitors; shares compounds with WRN helicase inh-1; actives 63% (n = 610); WRN helicase DNA unwinding, fluorescence kinetic; further: nearly all actives have a fitted effect of over 65% in size
TO displacement = counter-screen for WRN helicase inhibitors: DNA binding; Potency, µM (doses to about 57.1 µM), most hits filed as inhibitors; actives 10% (n = 610); shares compounds with WRN helicase inh-1; AID 720499; thiazole orange DNA binding displacement, fluorescence;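 further: drop in dye fluorescence marks compound binding to DNA; nearly all actives have a fitted effect of over 60% in size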
BLM counter = blocks human BLM helicase in WRN counterscreen; shares compounds with WRN helicase inh-1; Recombinant BLM helicase DNA unwinding, red fluorescence; Potency, µM (titrated, usually from 57.1 µM), most hits filed as inhibitors; actives 60% (n = 610); further: nearly all actives have a fitted effect of over 60% in size
Numbers stand for hits; – = inactive; ? = inconclusive; · = not tested or not shown; [ ] = dose if it differs, or a comment. The call rests on the fitted dose curve; in most records, active means well fitted curve in the direction sought with a large enough effect; inconclusive means small, poorly fitted or top-dose-only effect, or another doubt; inactive means no such curve, though single readings can be large; an effect the other way counts as inactive or inconclusive.

SMILES	Pol kappa inh-1	FEN1 inh-1	POLB inh	WRN helicase inh-1	Pol iota inh	Pol eta inh-1	POLI cherry-pick	Pol kappa inh-2	Pol eta inh-2	WRN helicase inh-2	TO displacement	BLM counter	others
Cc1cc(-c2n[nH]c(=S)n2/N=C/c2ccc(Br)s2)n[nH]1	–	–	–	–	?	–	·	·	·	·	·	·
CC(C)(C)c1ccc(/C=C/C(=O)Nc2ccncc2)cc1	–	–	?	–	–	–	·	·	·	·	·	·
NC(CSC1(c2ccc(Cl)cc2)c2ccccc2-c2ccccc21)C(=O)O (centres undefined)	–	–	·	–[11.6 µM]	?	?	·	·	?	·	·	·
COc1ccc(NC(=O)N2CCOc3ccc(Cl)cc32)cc1	–	–	–	·	–	–	·	·	·	·	·	·
CCOc1ccc2nc(N3C(=O)/C(=C/c4ccccc4)NC3=S)sc2c1	–	?	–	–	–	?	·	·	·	·	·	·
O=C(O)c1ccccc1-c1c2cc(I)c(=O)c(I)c-2oc2c(I)c(O)c(I)cc12	22µM	40µM	·	4.7µM	13µM	16µM	19	30	67	22µM	–	19µM	PGK validate=10µM;FEN1 inh-2=38
O=c1c(-c2ccc([N+](=O)[O-])cc2)coc2c(O)c(O)ccc12	7.1µM	?	?	22µM	8.9µM	3.2µM	·	·	8.5	4.8µM	–	4.3µM	PGK validate=2.6µM
Cc1cc(S(=O)(=O)C(CNC(=O)COc2ccccc2)c2cccs2)ccc1F (centres undefined)	–	–	–	·	–	–	·	·	·	·	·	·
O=C(CSc1n[nH]c(=O)[nH]c1=O)Nc1ccc2c(c1)C(=O)c1ccccc1C2=O	–	28µM	2.8µM	32µM	?	8.9µM	27	24	19	8.6µM	12µM	4.3µM	PGK validate=3.3µM
CC(C)(C)CC(C)(C)c1cc(Cc2cc(C(C)(C)CC(C)(C)C)cc(-n3nc4ccccc4n3)c2O)c(O)c(-n2nc3ccccc3n2)c1	–[19.4 µM]	·	·	·	·	·	·	·	·	·	·	·
CCCCC(=O)Nc1sc2c(c1-c1nc3ccccc3s1)CCN(C(C)C)C2	·	·	·	·	·	·	?	10.6	·	·	·	·	FEN1 inh-2=33.8
CCS(=O)(=O)N1CC(=O)N(c2cc(C)cc(C)c2)C(C)(C(=O)NC2CCCCC2)C1 (centres undefined)	–	–	–	·	–	–	·	·	·	·	·	·
O=C1CCCC(O)=C1N=Nc1ccc(C(=O)O)cc1	20µM	45µM	2.8µM	32µM	6.3µM	3.2µM	6	·	4.8	7.6µM	?	12µM	PGK validate=9.2µM;FEN1 inh-2=?
COc1ccc(-n2ccnc2SCC(=O)Nc2cccc(OC)c2)cc1	–	–	–	·	–	–	·	·	·	·	·	·
COc1cc(-c2nnc(SCc3cc(=O)oc4cc(O)c(O)cc34)o2)cc(OC)c1OC	1.12µM	39.8µM	0.891µM	10µM	1.12µM	0.708µM	2.38	·	1.07	2.41µM	19.2µM	0.961µM	PGK validate=0.919µM;FEN1 inh-2=37.9
C1NNCC12CNNC2	–	–	·	·	–	·	·	·	·	·	·	·
O=C1C2C(C(=O)N1Cc1ccco1)C1C=CC2C12CC2 (centres undefined)	–	–	–	–	–	–	·	·	·	·	·	·
Oc1ccc(CNc2cccnc2)c2cccnc12	·	·	·	·	·	·	?	·	·	·	·	·	FEN1 inh-2=37.9
CCOC(=O)C1CCCN(C(=O)c2cc(-c3ccco3)nc3ccccc23)C1 (centres undefined)	22µM	56µM	·	32µM	3.5µM	3.2µM	19	9.5	19	14µM	?	1.7µM	PGK validate=10µM
CCN(CC)CCCNc1nc2cc(OC)c(OC)cc2c2nc(-c3ccccc3)nn12	?	13µM	11µM	35µM	7.9µM	?	38	·	·	17µM	–	–	FEN1 inh-2=6.7
CN1/C(=C\C=C2/C(=O)Oc3ccccc3C2=O)C(C)(C)c2ccccc21	?	35µM	45µM	27µM	–	89µM	75	24	54	15µM	·	–	FEN1 inh-2=19
COc1ccc2[nH]cc(CCNc3ncnc4ccc(-c5cccnc5)cc34)c2c1	–	·	·	·	·	·	·	·	·	·	·	·
N#C/C(=C\c1ccccc1)c1nc(-c2cc3c(ccc4ccccc43)oc2=O)cs1	–	–	–	·	–	–	·	·	·	·	·	·
COc1ccc(NS(=O)(=O)c2ccc3c(c2)[C@H]2C=CC[C@H]2[C@@H](c2ccc(C(=O)O)cc2)N3)cc1	10µM	20µM	20µM	40µM	?	2.8µM	24	2.4	9.5	22µM	–	27µM	PGK validate=18µM;FEN1 inh-2=38
CCNc1ncc2nc(-c3cc(F)cc(F)c3)c(=O)n(-c3ccccc3)c2n1	–	·	·	·	·	·	·	·	·	·	·	·
CN1C(=CC=C2C=C(I)C(=O)C(I)=C2)C(C)(C)c2ccccc21	?	32µM	?	4.7µM	3.5µM	?	34	75	48	27µM	–	19µM	FEN1 inh-2=85
COc1ccc(S(=O)(=O)N2CCN(C(=O)c3cc4c(s3)CCC4)CC2)cc1	28µM	45µM	·	35µM	2.8µM	2.2µM	3	3	7.6	7.6µM	?	1.1µM	FEN1 inh-2=76
O=C(c1cc(-c2cccc(Cl)c2)on1)N1CCCCCC1	–	–	–	–	–	–	·	·	·	·	·	·
O=c1c2c3c(sc2nnn1Cc1ccc(F)cc1)CCCC3	–	–	–	·	–	–	·	·	·	·	·	·
Cc1cc(C)c2nc(-c3ccccn3)cc(C(=O)Nc3ccc(S(=O)(=O)Nc4onc(C)c4C)cc3)c2c1	?	?	?	40µM	8.9µM	8.9µM	21	·	8.5	15µM	?	6.8µM
